In the supplement of paper PMC6555819:

These sequences were tested on LXRb homodimer (NR concentration 270 nM) (assay: PBM binding z-score (relative to random genomic background probes); higher = stronger binding; sequences stand for … in GC…GCGATTGACAGCGTAGAATGAAGG).
Outline: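 Regression normalization was applied to scanned fluorescence from custom Agilent 4×180K protein-binding microarrays. Before scanning, arrays were incubated 1 h with ligand-free nuclear receptor dimers, and binding was detected with antibodies against each partner (one per run). Binding z-scores use the random background probes as reference.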

Row | Sequence | PBM binding z-score
1 | CCGACTGGGCCAAAGGTTACCATACTCAGTACGA | -0.974
2 | AGTAAAAGTTCATCTAGGTAACGTAAGATATGCT | 1.71
3 | CCTTACGGGTCACTGACAGGTTATATCATTTGGA | -0.0554
4 | GCGACTGGGGCATCAGCAGCTTACCATAACTTAA | -1.2
5 | GCTGCTAGGTCAACTAATGGTCAGCTAAAGCTCG | 0.0624
6 | CCTACTGGGCCACGAAGGGTCATTGATTCAGTGA | -0.798
7 | ACAGACAGGTGATGAAGGTAACTAAGGCTATCAT | -0.634
8 | TCTTGTAGATCAAGCAGGTTGAGAAAGCCTGAGT | -0.57
9 | TCTATTAGTTGATTAGGGCGACCGAAACAGCGGA | 0.556
10 | CTACCAAGGTGAGCAAGGTCGTTGATTACTATTC | -0.778
11 | ATCGAAAGGTCGTGAGGTGGGTATACAGAAAGGC | 0.784
12 | CTCGAAAGGTCGCTTGAGGTGAGTATACGGATAA | -0.203
13 | CCTTACGGGTCAAGGCTATAGCACGGGTGGTACG | -0.119
14 | AGAATGAGGTTATTAAGATTAGGGAATTGCGGTC | 0.178
15 | TCTCGGAGGACTCGAAAGGTCAGAGCTCGACATC | -0.682
16 | ATCTCTAGGTATAGTTCAGTGAAAGATCGATAGA | 1.21
17 | CATACTAGGTCACGAAAGGTCAAAGTCGAATGAC | 3.6
18 | CCTACTGGGCCCAAGGTCATTGATTCCAATGCTC | 0.0311
19 | GGAACGATGGCAAGTTGATAGCAGAGTTTGATGG | -1.01
20 | TCTTGTAGATCATAGGTTAAGAAAGCCGAAGCCT | 0.0364

Row | Sequence | PBM binding z-score
21 | CGTCCAAGGTCAAAGGCCAGTGAAGAGATGACGG | 0.919
22 | TCATATAGGTAAACAAGTGAAAGTCCGTAAGTTA | 0.297
23 | CCTTACGGGTCACTGACAGGTTATAACATTTGGA | 0.0468
24 | ATATGTACGTTATCGGGTCATTCAGTTTGCGCAT | 1.03
25 | CCTTCTGGGCCAAGGTCATTGATCAGTCAAAGCA | -0.27
26 | TCTATTCGTTGAAGGGCAACCGACGAGTCCGTTT | 0.752
27 | CATAGTTGGTCAGGAGGTCACACACCGGATATGA | 0.669
28 | CGTCCAAGGTCAGCAGGTCAGTGATAGCGACGTG | -0.265
29 | AACTCTAGGTAACAAGTTCAGTGAAAGAGAGGAC | -0.166
30 | CCTACTGGGCCATTCAGAGTTCATTGATCATATG | -0.389
31 | CCTACTGGTCCAAAAAGGTCATTGATGCCGATAA | 1.21
32 | AGAATGAGGTTAACATCAGGGAAACAGAATACAT | -0.23
33 | CCTACTGGGCCAAAGGTCATTAATTCCAATGCTC | 0.938
34 | TAGCCTGGGTCAGATCGGGCCAGTATACGCTATA | -0.84
35 | ACAGACAGGTGATGGAGGTAACTCAGGCTATCAT | -0.598
36 | AGAATGAGGTTATTACGATCAGGGAATTGCGGTC | 0.0914
37 | TCCTGTAGATCAATAGAGGTTAAGAAAGTGCGCT | 0.0925
38 | ACAGACAGGTGATGAGGGTAACTCAGGCTATCAT | -0.517
39 | GCTGCTAGGACAACTGATGGTCAGCTAAAGCTCG | -1.05
40 | ACTAGCAGGCCAAGTTTGGGTCACTCGAACAAAG | -0.727
